# Experimental data reported in PubChem BioAssay (NCATS).
# Results filed as inconclusive are left out. Unmarked numbers belong to inactive results. The call rests on the fitted dose curve; in most records, active means well fitted cell-killing curve with a large enough effect; inconclusive means small, poorly fitted or top-dose-only effect; inactive means flat fitted curve, though single readings scatter.
# Test: Cell Viability - LYMP2-017 (AID 972); further: nearly all actives have a fitted effect of over 55% in size
# Details: LYMP2-017 lymphoblastoid cell viability; series mostly up to 92.2 µM; activity change, negative = cytotoxicity: at the top concentration
# Source text: NIH Chemical Genomics Center [NCGC]
# NIH Molecular Libraries Screening Centers Network [MLSCN]
# National Institutes of Environmental Health Sciences [NIEHS]
# National Toxicology Program [NTP]
# We have developed a 1536-well cell-based assay for quantitative high throughput screening (qHTS) against a number of cell lines to determine in vitro cytotoxicity of small molecules. This particular assay uses a human lymphoblastoid cell line (LYMP2-017) purchased from Coriell Institute for Medical Research.
# NCGC Assay Protocol Summary:
# The CellTiter-Glo luminescent cell viability assay (Promega) is a homogeneous method to measure the number of viable cells in culture. The end point readout of this assay is based on quantitation of intracellular ATP, an indicator of metabolic activity, using the luciferase reaction. Luciferase catalyzes the oxidation of beetle Luciferin to oxyluciferin and light in the presence of ATP. The luminescent signal is proportional to amount of ATP present.
# Using the CellTiter-Glo luminescent cell viability assay, the amount of cellular ATP was measured in the lymphoblastoid cell line with complete culture medium following compound treatment for 24 hours. The assay was performed in opaque white Kalypsys 1536-well plates. In the screen, tetraoctylammonium bromide was used as positive control. Library compounds were measured for their ability to cause acute toxicity in the cell line, as reflected by a decrease in intracellular ATP levels, in a concentration-dependent manner. […] AC50 values were determined from concentration-response data modeled with the standard Hill equation.
# qHTS protocol for CellTiter Glo lymphoblastoid cellular assay
# [Step] [Parameter] [Value] [Description]
# 1. Reagent; 5 uL; 2500 lymphoblastoid cells/well
# 2. Time; 5 hr; 37 C incubation
# 4. Controls; 23 nL; Tetraoctylammonium bromide 6.4pM to 92 uM
# 5. Time; 24 hr; 37 C incubation
# 6. Reagent; 5 uL; CellTiter Glo reagent
# 7. Time; 30 min; Room Temperature
# 8. Detection; Luminescence; Viewlux plate reader
# Keywords: cell viability, cytotoxicity, lymphoblastoid cell line, luminescence, NTPHTS, NTPHTS_NCGC, NIEHS, DSSTox, MLSMR, MLSCN, NIH Roadmap, qHTS, NCGC
# On the % scale 0 is the no-effect control and ±100 the full control effect.
row,Structure (SMILES),"activity change, negative = cytotoxicity [%]"
1,CCNc1cc(O)ccc1C,-0.571
2,O=C(O)c1ccccc1Cl,-9.95
3,CCOC(=O)OCC,-5.78
4,C/C=C1\CC2C=CC1C2 (stereo not given),-6.38
5,O=C(Cl)c1cccc([N+](=O)[O-])c1,-0.87
6,CC(=O)OCc1ccco1,0.28
7,O=C(O[C@@H](C(=O)O)[C@@H](OC(=O)c1ccccc1)C(=O)O)c1ccccc1,-14.2
8,C=C(C)OC(C)=O,-14.3
9,O=P(O)(OCc1ccccc1)OCc1ccccc1,0.0848
10,CSCCC=O,-9.05
11,Cc1ccc2ncccc2c1,5.8
12,COc1ccccc1[N+](=O)[O-],-5.77
13,Oc1c(Cl)ccc(Cl)c1Cl,1.99
14,CN(C)c1cccc(O)c1,-2.75
15,COC(=O)c1ccccc1,-7.57
16,ClC/C=C/CCl,-20
17,O=C(O)CCSSCCC(=O)O,4.69
18,CC(=O)CCc1ccccc1,-12.6
19,CCN(Cc1ccccc1)c1ccccc1,4.42
20,Cc1c(N)cccc1N,-14.8

row,Structure (SMILES),"activity change, negative = cytotoxicity [%]"
1,C=Cc1ccc(C=C)cc1,3.45
2,Cc1cc(C2(c3cc(C)c(O)cc3C)OS(=O)(=O)c3ccccc32)c(C)cc1O,-13.9
3,Nc1ccc([N+](=O)[O-])c(N)c1,-10.8
4,C=C(C)C1CC=C(C)C(OC(C)=O)C1 (stereo not given),4.82
5,CN(C)CCCNCCCN,-22.7
6,CCOC(=O)C(C)C(C)=O (stereo not given),-9.72
7,Nc1ccc(F)cc1F,-8.9
8,NC(=O)c1cccc([N+](=O)[O-])c1,1.22
9,O=C(O)c1ccc(Cl)c(Cl)c1,2.01
10,Cc1cccc([N+](=O)[O-])c1C(=O)O,5.65
11,CC1CCC2CC1C2(C)C (stereo not given),-15.5
12,CCC(C)O (stereo not given),-5.53
13,C=CCn1c(=O)n(CC=C)c(=O)n(CC=C)c1=O,-8.77
14,O=C(O)c1ccccc1[N+](=O)[O-],-2.38
15,O=Cc1ccccc1Cl,-10.4
16,CC(=O)c1cc(C)oc1C,-6.51
17,CC(C)N(C)C,-8.48
18,C=Cc1ccccc1C=C,2.27
19,CC(C)(C)OCC1CO1 (stereo not given),3.03
20,Cc1ccc(C)o1,-5.46
